# PubChem BioAssay AID1259343 (VanderVen Lab, College of Veterinary Medicine, Cornell …, 2017)
# Out of some 6,200 compounds screened, about 2,900 (47%) were called active. The set was probably picked from earlier hits. The list shows a part of the results. Unmarked numbers belong to inactive results. Rule as the data show it: active = inhibition above about 50%; inactive = the rest.
# Assay: Mycobacterium tuberculosis growth inhibition, primary screen (AID 1259343)
# Conditions: inhibition: at 10 µM, active compounds read high; outcome: 10 uM
row,Structure (SMILES),inhibition
1,O=C(Cc1cc(-c2cc3ccccc3o2)on1)NCCCc1ccccc1,93.4% (active)
2,CCCCCn1c(=O)c2c(nc3n2CCN3Cc2ccco2)n(C)c1=O,61% (active)
3,C(=Nn1c(-c2ccc3c(c2)OCCO3)csc1=NC1CCCCC1)c1cccnc1,9.36%
4,CCC(C)(C)NC(=O)c1ccc2c(c1)S(=O)(=O)c1ccccc1C2=O,14.8%
5,C#CCCC(C#N)(C#N)c1ncc(-c2ccc(OC)cc2)cn1,43%
6,CN(C)c1ccc(-c2nc(-c3cc4c5c(c3)CC(=O)N5CCC4)cs2)cc1,-34.5%
7,O=[N+]([O-])c1ccc(C=Nn2cnn(Cc3ccccc3Cl)c2=S)o1,43.5%
8,CCCOc1ccc(C2c3c(oc4ccc(C)cc4c3=O)C(=O)N2c2nccs2)cc1 (centres undefined),-18.8%
9,O=C(NCc1ccccn1)Nc1cc(F)c(N2CCCC2)c(F)c1,38.7%
10,COC(=O)CSc1ncnc2c1nnn2Cc1ccc(F)cc1,-38.1%
11,Cc1ccc(C2=CCN(C(=O)CNC(=O)C3CCCCC3)CC2)cc1,93.1% (active)
12,COc1ccc(C2C(C(=O)c3ccccc3)C(O)(C(F)(F)F)N(C)C(=O)N2C)cc1 (centres undefined),-22.5%
13,O=C(c1cc(F)ccc1F)C1CCCN(Cc2cccc3cnccc23)C1 (centres undefined),inactive
14,COc1cc(-c2ccc(=O)n(Cc3ccccc3C)n2)cc(OC)c1OC,inactive
15,Nc1nc(-c2cccs2)cs1,76% (active)
16,CCc1ccc(C(O)c2ncc(-c3cccc(C(F)(F)F)c3)[nH]2)cc1 (centres undefined),34%
17,O=C(Nc1ccc(Oc2ccccc2F)cc1)C1CCN(Cc2cccc3c2OCO3)CC1,93.3% (active)

row,Structure (SMILES),inhibition
1,c1csc(-c2nnc(CON=C3c4ccccc4-c4ccccc43)o2)c1,26.7%
2,O=C(CC(O)(c1ccccc1)C(F)(F)F)N1CCN(Cc2ccc(Cl)cc2)CC1 (centres undefined),53.2% (active)
3,Cc1ccccc1CSc1nc2c(c(=O)n1C)SCC2,45.6%
4,CCCc1cc(=O)[nH]c(-n2nc(C)cc2NC(=O)c2ccc(C(F)(F)F)cc2)n1,102% (active)
5,Oc1c(C(c2ccc(Br)cc2)N2CCCC2)cc(Cl)c2cccnc12 (centres undefined),10.6%
6,C(=NNc1ccccc1)c1cnn(-c2ccccc2)c1,94.4% (active)
7,O=C(Nc1ccc(Oc2ccccc2)nc1)C1CCN(C(=O)C2=CCCC2)CC1,44%
8,CC(C)(C)OC(=O)N1CCc2cc(NC(=O)C(=O)NC3CC3)ccc21,74.5% (active)
9,CN(C)Cc1nc(Cl)c2c3c(sc2n1)CCCCC3,69.8% (active)
10,COC(=O)c1ccc(CN(Cc2ccc(C)o2)C2CC2)o1,66.2% (active)
11,CC(C)c1ccc(NC(=O)CCN2CCN(CC3CCCO3)CC2)cc1 (centres undefined),83.5% (active)
12,O=S(=O)(Nc1ccc(SC(F)F)cc1)c1ccc(F)c(F)c1,96.8% (active)
13,Cc1ccc(CSc2nc(CC(=O)NCC(C)C)cs2)cc1,58.9% (active)
14,O=[N+]([O-])c1ccc(C=NN(c2ccccc2)c2ccccc2)o1,47.1%
15,O=C(c1ccc(C(F)(F)F)c(F)c1)N1CCC(Cc2ccc(-n3cccc3)cc2)CC1,63.9% (active)
16,O=C(NS(=O)(=O)c1ccccc1F)c1ccc2c(c1)OCO2,98.4% (active)
17,O=[N+]([O-])c1ccc(Oc2ccc(-c3ccccc3)cc2)cc1,-41%
